Rows were chosen to be rich in hits. Some 13% of all compounds tested hit in one or more screens of this group.
HCV inhibitor = qHTS Assay for Inhibitors of Hepatitis C Virus (HCV). 340,000 tested, 3.4% active. Huh7.5.1 HCVcc-Cre infection, luciferase reporter, 44 h. Potency, µM (series often up to 41.8 µM), without a hit: at the top dose activity change, negative = inhibition, hits mostly inhibitors; also: potency is read from the fitted curve at half-maximal effect
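After 44 h co-culture of compound, cells and HCVcc-Cre (~0.5 moi), substrate is added for 15 min at room temperature and luciferase measured over 15 sec. Cells were seeded at 1,000/well and pre-cultured 4 h.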
Pf growth 48h = Primary qHTS for delayed death inhibitors of the malarial parasite plastid, 48 hour incubation; P. falciparum luciferase growth in erythrocytes, 48 h; Potency, µM (doses to about 28.7 µM), for inactives: at the highest dose activity change, negative = inhibition, actives largely listed as inhibitors; 310,000 tested, 5.9% active; also: potency is read from the fitted curve at half-maximal effect
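Here the parasites carry a stable luciferase gene and grow inside erythrocytes in Albumax-based RPMI medium with compound for one erythrocytic cycle. Activity is scored as loss of luminescent signal.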
HCMV antiviral = qHTS Assay for inhibitors of the human cytomegalovirus (HCMV); 410,000 tested, 4.5% active; HFF cells, HCMV-luciferase reporter, 72 h; hits give low values; AID 1259415, 2018; activity change, negative = inhibition, % at 57.5 µM; in the data active = activity change below about -60%; inconclusive = no clear call, values can overlap the other calls; inactive = above about -39%
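Cell-based, HFFs, 1000 cells/well, 16 h 37C; cpds in DMSO + HCMV-luc, MOI 1 PFU/cell; 72 h 37C; OneGlo luminescence after 5 min RT; norm. to buffer vs Salinomycin 10uM.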
Pf growth 96h = Primary qHTS for delayed death inhibitors of the malarial parasite plastid, 96 hour incubation; P. falciparum luciferase reporter growth, 96 h; Potency, µM (series often up to 28.7 µM), for inactives: at the top dose activity change, negative = inhibition, usual class: inhibitors; 320,000 tested, 6.9% active; also: potency is read from the fitted curve at half-maximal effect
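Compounds incubated with erythrocytes infected by luciferase-expressing P. falciparum (2% hematocrit, 0.05% parasitemia final) for 96 hours, 37 C in 5% CO2. Growth inhibition scored as decreased luciferase luminescence.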
Starred values were filed as active, the others as inactive; ? = inconclusive; · = no result given; + = active, no number; ! = repeats disagree; [ ] = remark or other dose. Unless noted, calls follow the shape of the dose curve; as a rule, active = well fitted inhibition curve with a large enough effect; inconclusive = small, poorly fitted or top-dose-only effect, or another doubt; inactive = no such curve, though single readings can be large or run the other way. % is scaled to controls: 0 for no effect and ±100 for the full control effect.

SMILES | HCV inhibitor | Pf growth 48h | HCMV antiviral | Pf growth 96h
CN(C)CCCNc1ncnc2oc(-c3ccccc3)c(-c3ccccc3)c12 | 3.55µM* | 16.5µM* | ? | 13.1µM*
CC(C)Cn1c2c(c(=O)[nH]c1=O)C(C(F)(F)F)(C(F)(F)F)N=C(CCC1CCCCC1)N2 | ? | 9.28µM* | ? | 0.0%
CN(C)c1ccc(C(C(=O)NCC2CCCO2)N(Cc2ccco2)C(=O)c2snc(C(N)=O)c2N)cc1 (stereo not drawn) | -27.5% | ? | -9.3 | ?
Cc1ccccc1OCC(=O)N1N=C(C(F)(F)F)CC1(O)C(C)(C)C (stereo not drawn) | -4.5% | 10.4µM* | 1.7 | ?
O=C(NCCn1cc(SCc2cccc(F)c2)c2ccccc21)c1cccc(C(F)(F)F)c1 | · | · | -92.2* | ·
Cc1cc2c3c(c1C)C1(C(=O)N3C(C)(C)CC2C)C(C#N)=C(N)OC2=C1C(=O)CC(C)(C)C2 (stereo not drawn) | 24.9% | 13.1µM* | 19.3 | 9.28µM*
Cc1sc2ncnc(N3CCC(C(=O)Nc4ccc(Cl)c(Cl)c4)CC3)c2c1C | ? | 13.1µM* | 0.0 | ?
COc1cc(Cl)c(C)cc1NC(=O)c1cc(S(=O)(=O)N2CCCC2)ccc1F | · | · | 17.7 | ·
O=C(O)c1ccc(S(=O)(=O)N(Cl)Cl)cc1 | · | -5.0% | · | -11.3%
CC(C)COc1ccc(C(=O)N/C(=C\c2cccc([N+](=O)[O-])c2)C(=O)O)cc1 | 9.1% | -6.6% | 2.2 | 11.0%
CCn1cc(C(=O)N(C)Cc2ccccc2)c(=O)c2cc(S(=O)(=O)N3CCc4ccccc4C3)ccc21 | · | · | -7.4 | ·
COC(=O)[C@@]1(Cc2ccccc2)[C@H]2c3cc(C(=O)N4CCCC4)n(CCSCCO)c3C[C@H]2CN1C(=O)c1ccccc1 | 1.2%[8.37 µM] | 1.65µM* | · | 2.33µM*
C/C=C/C=[N+](\[O-])C(C)/C(=N/O)c1ccc(F)cc1 (stereo not drawn) | 13.2% | 6.0% | -75.0* | -13.4%
O=C(Nc1ncc(Cc2ccccc2Cl)s1)c1ccc(-c2cccc([N+](=O)[O-])c2)o1 | 22.4µM* | ? | -62.6* | 37.0%
COc1cc(NS(=O)(=O)c2csc(C(N)=O)c2)cc(OC)c1 | 8.5% | -10.1% | 19.4 | 33.3%
CCc1n[nH]c(=O)n1Cn1c(CC)n[nH]c1=O | 21.1% | · | 20.6 | 10.4µM*
COc1cc(OC)c(N(C)S(=O)(=O)c2cccc(C(=O)Nc3nc(C)cs3)c2)cc1Cl | ? | 13.1µM* | 11.1 | ?
O=c1cc(CSc2nnc(-c3cccs3)n2Cc2ccccc2)nc2sc3ccccc3n12 | ? | ? | -93.3* | 126.3%
CCOc1ccc(C2NC(=O)c3sc(=S)n(-c4ccccc4)c3N2)cc1 (stereo not drawn) | 16.8% | 4.15µM* | 106.9 | 5.86µM*
CCOC(=O)c1cnc2ccc(OCC)cc2c1NCc1ccccc1 | 10µM* | 11.7µM* | -72.9* | ?
COc1cccc(/C=N/NC(=O)c2cc(-c3ccccn3)nc3ccccc23)c1O | 3.98µM* | ? | -63.2* | ?
CC1CN(CC(O)COC(c2ccc(Cl)cc2)c2ccc(Cl)cc2)CC(C)O1 (stereo not drawn) | 10µM* | 3.7µM* | 53.0 | ?
COc1cc(NC(=O)CSc2nc3ncccc3o2)cc(OC)c1 | · | · | 5.2 | ·
CN(C)S(=O)(=O)c1cccc(NC(=O)c2cc(-c3cccs3)nn2-c2ccccc2)c1 | ? | ? | ? | 14.7µM*
CCn1c(SCc2ccccc2F)nc(=O)c2c(C(=O)OC)cc(C3CC3)nc21 | · | · | -1.4 | ·
SMILES | HCV inhibitor | Pf growth 48h | HCMV antiviral | Pf growth 96h
O=C(CSc1nc2ccccc2c(=O)n1C1CC1)NCc1ccccc1 | 7.6% | -9.1% | 30.8 | 14.7µM*
O=C(Nc1nc(-c2ccco2)cs1)c1ccccc1 | -7.1% | · | 31.8 | 84.3%
COc1ccc(C2NC(=O)c3sc(=S)n(-c4ccccc4)c3N2)cc1 (stereo not drawn) | -7.2% | ? | -25.4 | ·
O=C(NCc1ccc(F)cc1Cl)c1cc(=O)[nH]c2ccc(S(=O)(=O)N3CCCCC3)cc12 | · | · | -13.8 | ·
Cc1cc2oc(=O)cc(CN3CCN(Cc4ccccc4)CC3)c2cc1O | 11.2µM* | 9.28µM* | -8.8 | ?
CC(C)C[C@@H]1COc2cccc(N(C)CCO)c2S(=O)(=O)N1 | · | · | 10.7 | ·
O=C(Nc1ccccc1C(F)(F)F)C1(S(=O)(=O)c2ccc(Cl)cc2)CC1 | · | · | -8.7 | ·
CCOC(=O)Cn1c(=O)n(-c2cccc(Cl)c2)c2nc(-c3ccccc3Cl)nc(C(N)=O)c21 | · | · | -11.5 | ·
COc1ccc2nc(Nc3nc(CSc4nc5ccccc5[nH]4)cc(=O)[nH]3)nc(C)c2c1 | 14.1µM* | ? | -97.5* | 10.4µM*
CCc1noc(C)c1C(=O)Nc1cc(S(=O)(=O)N(CC)CC)ccc1N1CCOCC1 | -21.5% | ? | 3.8 | ?
CC(=O)c1ccc(NC(=O)CCCc2nc(-c3cccc(C)c3)no2)cc1 | · | · | -11.3 | ·
Cc1ccc(C)c(NC(=O)C(c2ccccc2)N2Cc3ccccc3C2=O)c1 (stereo not drawn) | · | · | -38.2 | ·
CN1C(=O)/C(=C/C=C2/CCCN2C)N(C)C1=S | 5.4% | 38.0% | -6.9 | 1.47µM*
CC(=O)N1c2ccc(S(=O)(=O)N3CCC(C(=O)Nc4cccc(C)c4C)CC3)cc2CC1C (stereo not drawn) | ? | ? | -1.5 | 0.4%
COC(=O)C1C(=O)C2=C(CC1C)NC(C)=C(C(=O)OC1CCCC1)C2c1ccc(N(C)C)cc1 (stereo not drawn) | 9.2% | 5.22µM* | 28.4 | -6.9%
CC1CCc2[nH]c3ccc(C(=O)N(C)CC(=O)Nc4ccccc4Cl)cc3c2C1 (stereo not drawn) | ? | ? | -8.3 | -12.3%
CN(C)c1ccc(CNC(=O)CCCN2C(=O)c3cccnc3Oc3ccc(Cl)cc32)cc1 | · | · | 0.0 | ·
CC(C)(C)NC(=S)N/N=C/c1cc(Br)c(O)c(Br)c1 | -8.2% | ? | -12.1 | 7.38µM*
NC(=O)c1nsc(C(=O)N(Cc2ccco2)C(C(=O)NCc2ccc(F)cc2)c2ccc(O)cc2)c1N (stereo not drawn) | -24.9% | ? | -28.9 | -14.4%
Cc1ccc(S(=O)(=O)N2CCC(C(=O)OC(C)C(=O)NC3CCCCC3C)CC2)cc1 (stereo not drawn) | 9.8% | -27.0% | -4.4 | ?
CN(c1ccccc1)S(=O)(=O)c1cccc(C(=O)Nc2cccc(C(=O)NC3CC3)c2)c1 | ? | 5.22µM* | -19.2 | 6.57µM*
COc1ccc([C@H]2/C=C\CN(C(=O)CC(C)(C)C)[C@@H](C)C(=O)N2Cc2ccc(F)cc2)cc1 | 4.9% | · | -60.0* | ·
Cc1cccc(NC2=NC(C)(C)N=C(N)N2)c1 | ? | 0.0059µM* | -98.2* | -22.8%
CCCCCCCC[n+]1cccc(C(=O)N(CC)CC)c1 | 5.6% | ? | 2.2 | 8.28µM*
COCCOC(=O)c1[nH]c2c(c1C)C(=O)C(C(=O)OC)C(C)C2 (stereo not drawn) | -28.8% | · | 83.1 | ?

Assay outcomes deposited in PubChem BioAssay by National Center for Advancing Translational Sciences (NCATS).
